Compound activity as filed in PubChem BioAssay.
Rows were chosen to be rich in hits. Some 1.8% of all compounds tested hit in one or more screens of this group.
MsrA inhibitor = inhibits bovine methionine sulfoxide reductase A; purified bovine MsrA, absorbance read-out; inhibition, % at 15.5 µM; actives 0.75% (n = 360,000); in the data active = inhibition above about 4.5%;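 also: 0% = vehicle wells with enzyme and 100% = reference inhibitor wells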
m5-HT2A agonist = agonists of mouse serotonin 5-HT2A receptor (HTR2A); P35363; CHO-K1 mHTR2A beta-arrestin complementation, luminescence; percent of 30 µM serotonin response; activation, % at 7.6 µM; actives 0.66% (n = 360,000);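 active = activation above a run cutoff, the mean activation of all tested compounds plus 3 SD, cut at about 14% in these data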;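 also: 0% = plate median of compound wells and 100% = 30 µM serotonin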
MsrA act = activators of bovine methionine sulfoxide reductase A | activation, % at 10.6 µM | purified bovine MsrA, absorbance read-out | AID 602163 | actives 0.3% (n = 360,000); in the data active = activation above about 7.5%;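 also: 0% = vehicle and 100% = reference activator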
GC-A act = GC-A (human) enzyme activation. HEK293 GC-A cells, cGMP TR-FRET, EC30 ANP; 0% at EC30 ANP, 100% saturating ANP. activation, % at 10 µM. actives 0.14% (n = 370,000); in the data active = activation above about 40%
Target sequence (P16066 whole entry, looked up): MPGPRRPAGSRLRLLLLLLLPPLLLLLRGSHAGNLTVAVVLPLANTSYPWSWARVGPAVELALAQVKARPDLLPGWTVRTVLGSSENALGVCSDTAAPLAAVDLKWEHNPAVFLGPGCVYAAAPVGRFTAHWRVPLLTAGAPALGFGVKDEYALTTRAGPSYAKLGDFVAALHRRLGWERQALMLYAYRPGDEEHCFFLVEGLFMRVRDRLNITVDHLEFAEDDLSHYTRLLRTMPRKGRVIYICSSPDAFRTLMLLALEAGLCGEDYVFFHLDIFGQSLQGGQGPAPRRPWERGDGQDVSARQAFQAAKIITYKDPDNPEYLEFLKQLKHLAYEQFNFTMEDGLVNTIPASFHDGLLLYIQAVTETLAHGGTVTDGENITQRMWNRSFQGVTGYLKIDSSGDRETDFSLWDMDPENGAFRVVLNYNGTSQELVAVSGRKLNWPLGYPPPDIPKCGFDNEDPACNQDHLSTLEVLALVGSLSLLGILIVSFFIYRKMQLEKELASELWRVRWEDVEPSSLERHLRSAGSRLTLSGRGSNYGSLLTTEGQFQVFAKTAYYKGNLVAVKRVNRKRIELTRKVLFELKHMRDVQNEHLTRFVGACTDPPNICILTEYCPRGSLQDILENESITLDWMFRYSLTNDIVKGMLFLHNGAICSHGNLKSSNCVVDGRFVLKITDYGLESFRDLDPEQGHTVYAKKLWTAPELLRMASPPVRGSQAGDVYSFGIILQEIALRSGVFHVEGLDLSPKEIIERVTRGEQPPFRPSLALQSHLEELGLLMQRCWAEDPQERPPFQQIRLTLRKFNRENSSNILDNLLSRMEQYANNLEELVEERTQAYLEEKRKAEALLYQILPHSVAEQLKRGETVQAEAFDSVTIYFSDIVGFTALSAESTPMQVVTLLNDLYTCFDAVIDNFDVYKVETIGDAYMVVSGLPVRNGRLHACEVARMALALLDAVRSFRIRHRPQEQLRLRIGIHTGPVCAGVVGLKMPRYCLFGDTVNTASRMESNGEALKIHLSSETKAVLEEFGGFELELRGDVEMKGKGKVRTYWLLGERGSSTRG
GC-B act = GC-B (human) receptor activation; actives 0.11% (n = 370,000); AID 1920062; HEK293-GC-B cells, CNP EC30, cGMP TR-FRET; 0% at EC30 CNP, 100% saturating CNP; activation, % at 10 µM; P20594;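 active = activation at 10 µM reaching about 35% in either raw or pattern-adjusted values, limit read from the data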
MsrA act confirm = confirmation of bovine methionine sulfoxide reductase A activators. shares compounds with MsrA act. purified bovine MsrA, absorbance read-out. activation, % at 10.6 µM. actives 12% (n = 1,000); in the data active = activation above about 4%;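 also: enzyme coupled to thioredoxin and thioredoxin reductase with NADPH; 0% = vehicle wells and 100% = reference activator wells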
Starred values were filed as active, the others as inactive; x = no result given; ! = a repeat was not active.

SMILES	MsrA inhibitor	m5-HT2A agonist	MsrA act	GC-A act	GC-B act	MsrA act confirm
Cc1ccc(C)c(S(=O)(=O)N2CCN(c3ncccn3)CC2)c1	1	0	-5	-3	4	x
CCCCN(C(=O)c1cc(Cl)nc2ccccc12)c1c(N)n(Cc2ccccc2)c(=O)[nH]c1=O	0	0	12*	0	-5	0
CN(C)C(CNC(=S)Nc1ccccc1Cl)c1cccnc1 (stereo not given)	-1	2	7.9*	0	3	-1
CCOc1ccc(-n2c(SCC(=O)Nc3cccc4ccccc34)nnc2-c2ccco2)cc1	x	x	x	0	-2	x
COc1ccc(/C=N/NC(=S)Nc2ccccc2)cc1COc1ccc(Br)cc1	2	2	-4	1	-5	x
CCC(=O)N(C1=C(NC(C)C)C(=O)c2ccccc2C1=O)C(C)C	1	4	-8	-7	-2	x
O=c1c2cc(F)ccc2sn1-c1ccc(F)cc1	x	8	7	x	x	x
CCN(CC)C1=N/C(=C\c2ccc(OC)cc2)C(=O)N1c1ccccc1	1	-1	20*	3	2	0
CCn1nc(C(=O)OCC(=O)Nc2ncc(Cl)c(C)c2Cl)c2ccccc2c1=O	1	1	19*	-1	2	0
COc1ccc(N2CCN(Cc3cc(=O)oc4cc(C)c(Cl)cc34)CC2)cc1	0	8	-2	-4	-1	x
CC(=O)Nc1ccc(/C=C/C(=O)c2ccc3c(c2)OCCO3)cc1	4	4	-4	-4	-3	x
CCOC(=O)C1CCCN(CCCc2ccccc2)C1 (stereo not given)	0	-4	14*!	2	2	-1
O=[N+]([O-])c1ccc(N/N=C/c2cn(Cc3ccc(F)cc3)c3ccccc23)nc1	-1	2	17*	-2	-2	0
CC(C)[C@H](NC(=O)c1ccccc1)C(=O)OCc1nc2scc(-c3ccccc3)c2c(=O)[nH]1	0	3	13*	1	-2	6.3*
NNC(=O)c1oc2nc(-c3ccco3)cc(-c3ccco3)c2c1N	2	4	8.2*	-13	9	-2
Cc1cccc(C(=O)N2CCCC(N3CCN(c4cccc(Cl)c4)CC3)C2)n1 (stereo not given)	0	-3	17*	4	-1	-3
O=S1(=O)c2ccc(N3CC[C@@H](O)C3)cc2O[C@@H]2CCN1C2	x	x	x	3	4	x
COc1ccc(-n2c(=O)[nH]cc(C(=O)Nc3ccc4c(c3)OCO4)c2=O)cc1OC	-1	13	12*	0	-2	0
Cc1ccc(/C=C2/NC(=O)N(Cc3ccccc3F)C2=O)o1	2	-4	-6	60*	42*	x
Clc1ccc(-c2nnnn2-c2ccc(Cl)c(Cl)c2)cc1Cl	16*	-3	-2	-4	-5	x
C=CCOC(=O)N[C@H](c1cccc(OC)c1)[C@H](C)/C=C/CC(=O)OC	x	x	x	-4	-17	x
Cc1ccc(N2C(=O)c3cccc4c([N+](=O)[O-])ccc(c34)C2=O)c2cccnc12	1	1	-4	4	41*	x
COC(=O)[C@]12C[C@H](CC(=O)NCCCCc3ccccc3)C(=O)N(CCc3ccc(OC)c(OC)c3)C1=C[C@H](C1CCCC1)O[C@@H]2C	x	x	x	-6	-3	x
CC(C)=CC(=O)N1CCCC(N2CCN(c3ccccc3C)CC2)C1 (stereo not given)	0	-11	-3	3	4	x
CCCN1CCN(C(=O)c2noc3c2COc2ccc(C)cc2-3)CC1	0	-1	8.0*	1	1	-2
SMILES	MsrA inhibitor	m5-HT2A agonist	MsrA act	GC-A act	GC-B act	MsrA act confirm
Cc1ccc(NC(=O)COC(=O)COc2ccc(Cl)cc2)c([N+](=O)[O-])c1	0	3	16*	4	-3	-1
COc1ccc(C(=O)CSc2nnc(-c3ccccn3)n2-c2ccccc2)cc1	x	x	x	-5	-1	x
CCn1cc(/C=C(\NC(=O)c2ccc(OC)c(OC)c2)C(=O)NCCN2CCOCC2)c2ccccc21	3	-1	-8	2	-1	x
O[C@@H](Cc1ccccc1)[C@@H](/C=C/c1ccccc1)NCCc1ccccc1	0	x	x	-17	-22	x
O=C(Nc1c2c(nn1-c1ccc([N+](=O)[O-])cc1)CS(=O)(=O)C2)c1ccccc1F	1	11	7.9*	-1	0	-1
CCN(CC)CCn1c2c(c(SCC(=O)Nc3nc4ccc(C)cc4s3)nc1=O)CCC2	0	-2	7.9*	3	-2	-1
O=C(COC(=O)c1cncc(Br)c1)NC12CC3CC(CC(C3)C1)C2	0	-3	9.3*	-4	0	-1
COCCCN=Cc1c(C)[nH]n(-c2ccc(Br)c(C)c2)c1=O	0	2	9.3*	5	-6	-4
O=C(NCCc1c[nH]c2ccccc12)c1ccc(Sc2ccccc2Cl)c([N+](=O)[O-])c1	x	x	x	-1	7	x
COc1ccc2c(c1)N=CN1CCc3c([nH]c4ccccc34)C3=NCC[C@@]321	x	x	x	-38	-32	x
CC1CCCC(NC(=O)Nc2cccs2)C1C (stereo not given)	1	5	8.9*	2	6	-3
COc1cc(C2C(C#N)=C(C)NC3=C2C(=O)CC(C)(C)C3)cc(OC)c1O (stereo not given)	1	-5	-10	2	-1	x
Cn1c(=O)c2c(nc(NCCCO)n2Cc2cccc(C(F)(F)F)c2)n(C)c1=O	1	-2	8.3*	1	2	0
CC1=C(C(=O)Nc2cc(C)ccc2C)C(c2cccs2)NC(=S)N1 (stereo not given)	1	1	8.2*	1	-8	-1
CC(=O)OCC(=O)NCC1CCN(C(=O)C(=O)c2cc3ccccc3o2)CC1	2	x	x	1	1	x
CCCCCCCCN1C(=O)[C@@H](CC(=O)N2CCOCC2)C[C@@]2(C(=O)OC)C1=C[C@H](COCc1ccccc1)O[C@@H]2C	x	x	x	2	7	x
O=C1OCCC1Sc1nnc(-c2ccc(Br)cc2)o1 (stereo not given)	0	4	-6	66*	23	x
CCN(CC)CCNC(=O)c1ccc2c(c1NCCO)C(=O)c1ccccc1C2=O	14*	-7	24*	4	-5	8.7*
CCN(CC(=O)NCc1ccc(Cl)cc1)C(=O)c1ccc(C#N)cc1	-1	4	16*	0	1	-1
O=[N+]([O-])c1ccc(C=Nc2cccc3ccccc23)s1	x	0	8.1*	x	x	6.5*
COc1ccc(OC)c(NC(=O)c2cc(-c3ccc(F)cc3OC(C)C)n[nH]2)c1	0	-2	-1	3	-3	x
Cc1cccc(-c2cccc(NC(=O)C3CCCN(C(=O)c4csc(C)n4)C3)c2)c1 (stereo not given)	0	-11	-1	11	2	x
O=C(NC1CC1)c1ccc(NS(=O)(=O)c2ccc(F)cc2)cc1	0	-2	11*	-2	-1	-1
O=c1c2ccc([N+](=O)[O-])cc2ncn1CCOc1cccc(Br)c1	0	-1	7.8*	-9	-1	-2
Cc1cccc2c1N(CCOc1ccccc1Cl)C(=O)C2=O	-1	-1	8.0*	-2	-2	-1
